In PubChem BioAssay (NCATS):
Results filed as inconclusive are left out. Unmarked numbers belong to inactive results. Active and inactive are the calls of the source. The call rests on the fitted dose curve; in most records, active means well fitted inhibition curve with a large enough effect; inconclusive means small, poorly fitted or top-dose-only effect; inactive means flat fitted curve, though single readings scatter.

What follows are compounds tested on HaCat (assay: Cytotoxic Profiling of Annotated Libraries Using Quantitative High-Throughput Screening (AID 1296008; further: nearly all actives have a fitted effect of over 60% in size)). Conditions: Five cell lines viability, CellTiter-Glo ATP luminescence, 48-72 h; max response: hits give low values.
Procedure, shortened: (§1)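 Cells exposed to compounds for 48 or 72 hr at 37 degrees Celsius. Viability read as ATP-coupled luminescence with CellTiter-Glo after 10 min at room temperature.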
On the % scale 0 is the no-effect control and ±100 the full control effect; potency means the concentration at half of the fitted maximal effect.

| Compound | max response | Potency |
| --- | --- | --- |
| CCCCCCOC(=O)/N=C(\N)c1ccc(NCc2nc3cc(C(=O)N(CCC(=O)OCC)c4ccccn4)ccc3n2C)cc1 | -18.9% |  |
| C#CCCCn1cc(-c2cccc3c2N[C@H](C)CC(=O)N3)cn1 | 0.674% |  |
| COC(=O)Nc1cc(Nc2cc(NC3CC3)c3ncc(C#N)n3n2)c(Cl)c(N2CCN(C)CC2)c1 |  | 741 nM (active) |
| CCCC1(CCC)CCC2(CCN(CCCN(CC)CC)C2)CC1 |  | 4610 nM (active) |
| COc1ccc(N(C(=O)Nc2c(C)cccc2C)c2cc(Nc3ccc(N4CCN(C)CC4)cc3)ncn2)c(OC)c1 |  | 7310 nM (active) |
| CN1C(=O)c2sccc2N(C)c2nc(Nc3ccc(S(N)(=O)=O)cc3)ncc21 |  | 18600 nM (active) |
| CC(C)NCCCn1c(Sc2cc3c(cc2I)OCO3)nc2c(N)ncnc21 |  | 231 nM (active) |
| O=C(Nc1ccc(Cl)cc1)C1CCCN(C(=O)c2cccc(-c3ccco3)c2)C1 (centres undefined) | -30% |  |
| COc1c(C)cnc(Cn2cc(C#CCC(C)(C)O)c3c(Cl)nc(N)nc32)c1C |  | 73.1 nM (active) |
| Cc1cc(-c2nc(-c3ccc(OC(F)(F)F)cc3)no2)nn1Cc1ccnc(N2CCN(C3CC3)CC2)c1 | 4.17% |  |
| CCOC(=O)[C@@]1(CCCCCCOc2ccc(Cl)cc2)CO1 | 3.74% |  |
| COC(C)(C)CCn1nc(Nc2c(C)cccc2C)c2cnc(Nc3ccc(OCCN4CCCC4)c(F)c3)nc21 |  | 1300 nM (active) |
| CCOC(=O)c1cnc2ccc(-c3cncc(NS(=O)(=O)c4ccccc4)c3)cn12 |  | 1460 nM (active) |
| CN1CCC(NC(=O)c2cc(-c3c(O)cc(O)cc3Oc3ccc([N+](=O)[O-])cc3)on2)CC1 |  | 1460 nM (active) |
| O=C1C(Cc2ccc(O)cc2)N2C(=O)CCN(C(=O)NCc3ccccc3)C2CN1Cc1cccc2ccccc12 (centres undefined) |  | 5800 nM (active) |
| COc1cc(N2CCC(N3CCN(C)CC3)CC2)ccc1Nc1ncc(Cl)c(Nc2ccccc2P(C)(C)=O)n1 |  | 1840 nM (active) |

The compounds below were run on NIH3T3 in the same assay as above. Conditions: Five cell lines viability, CellTiter-Glo ATP luminescence, 48-72 h; max response: hits give low values.
Procedure, shortened: as §1

| Compound | max response | Potency |
| --- | --- | --- |
| C=C[C@@]12COC(=O)C(=C)[C@@H]1[C@@H](O)[C@H](C(=C)C(=O)OC)[C@@H](O)C2 | -16.2% |  |
| COC(=O)C1=CO[C@@H](O[C@@H]2O[C@H](CO)[C@@H](O)[C@H](O)[C@H]2O)[C@H]2[C@@H]1C=C[C@]21C=C([C@H](C)OC(=O)/C=C/c2ccc(O)cc2)C(=O)O1 |  | 3060 nM (active) |
| COc1cc(N2CCC(N)CC2)ccc1Nc1ncc(Cl)c(-c2c[nH]c3ccccc23)n1 |  | 2310 nM (active) |
| C=C(C)Cn1c(SCC(=O)c2cccs2)nc2sc3c(c2c1=O)CCCC3 |  | 1840 nM (active) |
| CCc1c[nH]c2ncnc(N3CC[C@](N)(CNC(=O)c4ccc(F)cc4F)C3)c12 | 4.64% |  |
| CC[C@@H](C)Nc1cc(C(=O)NC2CC3CCC(C2)N3c2ccc(C(=O)C3CC3)cn2)c(C)cc1C(N)=O (some centres undefined) |  | 206 nM (active) |
| Cc1nc(-c2cn3c(n2)-c2ccc(-c4cnn(C(C)(C)C(N)=O)c4)cc2OCC3)n(C(C)C)n1 |  | 5170 nM (active) |
| CC(C)c1ccccc1OC(=O)NCCc1ccc2ccccc2c1 | 3.78% |  |
| O=C(Cc1cccc(OC(F)(F)F)c1)Nc1ccc(CCCCc2nnc(NC(=O)Cc3ccccn3)s2)nn1 |  | 26300 nM (active) |
| COC1=CC(=O)C[C@@H](C)[C@@]12Oc1c(Cl)c(OC)cc(OC)c1C2=O | -50.9% |  |
| Cc1ccc(C(=O)Nc2ccc(CN3CCN(C)CC3)c(C(F)(F)F)c2)cc1C#Cc1cnc2[nH]ncc2c1 |  | 580 nM (active) |
| CCc1cc(C(N)=O)ccc1-n1nc(C(C)C)c2c(-n3cnc(-c4cnn(C)c4)c3)ccnc21 |  | 1300 nM (active) |
| Nc1nc(O)c(C2=C3C(=Nc4ccccc43)C(=O)NCC2)[nH]1 | 2.47% |  |
| COc1ccc(C[C@H]2COC(=O)[C@@H]2Cc2ccc(O[C@@H]3O[C@H](CO)[C@@H](O)[C@H](O)[C@H]3O)c(OC)c2)cc1OC | -30.4% |  |
| COc1cc(O)c2c(c1)C1OC1C[C@H](O)[C@H](O)C(=O)/C=C\C[C@H](C)OC2=O (some centres undefined) |  | 2060 nM (active) |
| CC(/C=C/C(=O)NO)=C\[C@@H](C)C(=O)c1ccc(N(C)C)cc1 |  | 1300 nM (active) |
| C/C1=C/CCC2=CC(OC2=O)C(C)(C)/C=C/C1=O (centres undefined) |  | 4110 nM (active) |
| CCCCCCOC(=O)/N=C(\N)c1ccc(NCc2nc3cc(C(=O)N(CCC(=O)OCC)c4ccccn4)ccc3n2C)cc1 | -4.93% |  |
